The source of these data is PubChem BioAssay AID1851 (National Center for Advancing Translational Sciences (NCATS), 2009).

Values joined by “and” are separate entries in the source; they are usually repeats but may differ in a detail not shown here. Identical values can stand only once. The whole screen tested about 16,000 compounds, of which about 4,000 (25%) were called active. About 26% were inconclusive and are not listed. The call rests on the fitted dose curve; in most records, active means well fitted curve in the direction sought with a large enough effect; inconclusive means small, poorly fitted or top-dose-only effect, or effect the other way; inactive means no such curve, though single readings can be large or run the other way. Only a sample is shown.
On the % scale 0 is the no-effect control and ±100 the full control effect.

In this experiment the target is Cytochrome P450 2C9 (Homo sapiens) (UniProt P11712). As to the kind of experiment: Cytochrome panel assay with activity outcomes. The settings on record: recombinant CYP, pro-luciferin dealkylation, luminescence, p450-cyp2c9; series mostly up to 57.1 µM.
Chain of Cytochrome P450 2C9 (Homo sapiens) (P11712 whole entry, looked up): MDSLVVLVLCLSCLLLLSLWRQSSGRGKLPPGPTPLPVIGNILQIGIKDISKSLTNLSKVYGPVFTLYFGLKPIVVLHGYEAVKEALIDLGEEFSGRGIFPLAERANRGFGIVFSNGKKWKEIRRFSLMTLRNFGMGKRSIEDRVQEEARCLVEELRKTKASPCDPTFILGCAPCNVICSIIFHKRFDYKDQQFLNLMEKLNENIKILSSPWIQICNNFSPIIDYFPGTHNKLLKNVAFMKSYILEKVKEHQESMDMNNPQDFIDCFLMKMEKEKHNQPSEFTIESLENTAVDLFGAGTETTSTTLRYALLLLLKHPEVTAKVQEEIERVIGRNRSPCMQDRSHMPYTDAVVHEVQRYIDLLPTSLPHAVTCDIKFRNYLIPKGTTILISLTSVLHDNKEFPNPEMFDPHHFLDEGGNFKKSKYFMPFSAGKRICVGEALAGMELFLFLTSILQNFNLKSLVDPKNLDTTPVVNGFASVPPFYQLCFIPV
By AC50 is commonly meant the concentration giving half of the maximal activity seen. Consider `Cc1ccc(C(=O)c2c[nH]c(C(=O)NCCCN3CCOCC3)c2)cc1`, for which the AC50 result was “inactive”. Same read-out and setting: under `O=C1C(Cc2ccccc2)SC(=Nc2ccccc2)N1c1ccccc1` (stereo not drawn) stands 15.8 µM (active); under `Cc1ccc(CS(=O)(=O)CCC(=O)NCCCN2CCCC2)cc1`, “inactive”; under `CCOC(=O)c1cnc(-c2ccccc2)nc1Oc1cccc(Cl)c1`, 11.2 µM (active). As for `CN(C)c1ncc2nc(-c3ccc(F)cc3)c(=O)n(C)c2n1`, the AC50 entry was “inactive”. For the compound `CCN(CC)C(=O)CSc1nnc(CNc2ccc(F)cc2)o1`, the AC50 entry was “inactive”. As to `Cc1nn(S(=O)(=O)c2cccs2)c(C)c1Sc1ccc([N+](=O)[O-])cc1`, the AC50 was 4.47 µM (active). Consider `O=C(NCC1CCCO1)c1ccc2c(=O)n(Cc3ccco3)c(SCC(=O)N3CCCC3)nc2c1` (stereo not drawn), for which the AC50 was 2.24 µM (active). For `Cc1ccc(Cl)cc1-n1c(=O)cc(N2CC(C)OC(C)C2)[nH]c1=O` (stereo not drawn), the AC50 result was “inactive”. Same read-out and setting: under `N#Cc1ccc(-c2ccc(F)cc2)nc1Oc1ccc(Cl)c(Cl)c1` stands “inactive”; under `N#CCCn1c(=O)c(CCc2ccccc2)nc2cnc(Nc3ccccc3)nc21`, “inactive”. The same measure, in the same setting: under `Cc1cc(C)c(S(=O)(=O)N2CCN(c3ccc([N+](=O)[O-])c(NCC4CCCO4)c3)CC2)c(C)c1` (stereo not drawn) stands 2 µM (active). With `O=C1C2=C(NC(=S)NC2c2ccc(Cl)cc2)NC(c2ccc(Cl)cc2)N1c1ccc(Cl)cc1` (stereo not drawn), the AC50 was 11.2 µM (active).

Consider `O=C(Nc1ccccc1)N1CCC2(CC1)CCN(C(=O)c1csnn1)CC2`, for which the AC50 result was “inactive”. Same read-out and setting: under `Oc1cc2c(cc1O)[C@H](c1ccccc1)CNCC2` stands “inactive”. Regarding `O=C(Nc1c[nH]c(=O)[nH]c1=O)Oc1ccccc1`, the activity, negative = inhibition was 1.86% [at 11.4 µM] (inactive). Still for that read-out and setting: the result for `O=C1C[C@@H](O)[C@@H](O)[C@H]2[C@@H]3C(=O)N(Cc4ccc5c(c4)OCO5)C(=O)[C@@H]3CC[C@H]12` reads -7.97% [at 11.4 µM] (inactive) and -24% [at 11.4 µM] (inactive). On to `CC1=NN(c2ccccc2)C(=O)C1C(=O)c1ccc(Cl)cc1` (stereo not drawn), for which the AC50 is 0.562 µM (active).

For `CSc1ccc2c(c1)[C@H](N1CCN(C)CC1)Cc1ccccc1S2`, the AC50 result was “inactive”. In the case of `O=c1c2ccccc2sc2c(CO)ccc(NCCN3CCCCC3)c12`, the activity, negative = inhibition is 17.3% [at 11.4 µM] (inactive). On to `CCn1c(SCc2ccc(C#N)cc2)nnc1-c1ccc(S(=O)(=O)N2CCCCC2)cc1`, for which the AC50 was 4.47 µM (active). As to `N#Cc1c(NC(=O)C2CC(c3ccccc3Cl)=NO2)sc2c1CCC2` (stereo not drawn), the AC50 was 0.708 µM (active). On the same count and under the same terms, the result for `CCC(C)NC(=O)C1c2cc(OC)c(OC)cc2C(=O)N(C)C1c1cccs1` (stereo not drawn) reads “inactive”; that for `C/C(CCC(=O)OC[C@@H]1O[C@H](C#Cc2ccccc2)C=C[C@@H]1Oc1ccc(C)cc1)=N/O[C@@H](C)c1cn([C@H](CO)Cc2ccccc2)nn1`, 3.16 µM (active). For `CC(C)OC(=O)c1nnn(-c2nonc2N)c1CSc1ccccn1`, the AC50 is 1.58 µM (active).

In the case of `c1ccc(-n2ncc3c2ncn2cnnc32)cc1`, the AC50 result was “inactive”.

For the compound `CC(=O)NC1(c2ccc(F)cc2)CCN(C(=O)Nc2ccc(F)cc2F)CC1`, the AC50 result is “inactive”.

Turning to `CS(=O)(=O)Nc1cccc(-c2cncnc2-n2ccnc2)c1`, the activity, negative = inhibition is 10.1% [at 2.29 µM] (inactive). Take `CCC(=O)[C@@]1(C)[C@H](C)C[C@@H]2[C@@H]3CCC4=CC(=O)C=C[C@@]4(C)[C@H]3[C@H](O)C[C@]21C`: the AC50 result is “inactive”. As to `C=CCSC1=Nc2sccc2C2=NC(=O)CN12`, the AC50 entry is “inactive”.

With `COc1ccc(C(=O)NNC(=O)Cc2ccc(-c3ccccc3)cc2)cc1OC`, the AC50 entry is “inactive”. Take `CN(C)Cc1ccccc1-c1nc(N(C)Cc2ccco2)c2ccccc2n1`: the activity, negative = inhibition is 11.9% [at 2.29 µM] (inactive). With `CCCCCC(=O)N1CC2(CC(c3cccc(NC(=O)c4ccccc4)c3)=NO2)C[C@@H]1C(N)=O` (stereo partly drawn), the AC50 result is “inactive”.

With `Cc1cn([C@H]2C[C@H](O)[C@@H](COC(N)=O)O2)c(=O)[nH]c1=O`, the activity, negative = inhibition was 18.3% [at 11.4 µM] (inactive).

Consider `Cc1ccc(-c2nc3ccccc3o2)cc1NC(=O)Cc1cccs1`, for which the AC50 entry was “inactive”. Consider `O=C(Oc1ccccc1)N1CCC2(CC1)CCN(c1ccccc1)CC2`, for which the AC50 entry was “inactive”. As to `O[C@H](CN1CCN(c2cccc(Cl)c2)CC1)C(c1ccccc1)c1ccccc1`, the AC50 entry was “inactive”.

As to `O=C(CSc1nc2ccccc2c(=O)n1CCCC(=O)N1CCCC1)NCc1ccco1`, the AC50 is 7.08 µM (active). In the case of `N#CC(=C(/N)Sc1ccccc1N)/C(C#N)=C(/N)Sc1ccccc1N`, the AC50 entry was “inactive”. For the compound `COc1ccccc1-c1nc(NCCNC(C)=O)c2ccccc2n1`, the activity, negative = inhibition was 3.78% [at 2.29 µM] (inactive). As to `COc1ccc(C(=O)NC(=S)NC(C)(C)C)cc1Br`, the AC50 was 10 µM (active).

`CN1CCN(c2ncc3nc(-c4cccc(C#N)c4)c(=O)n(CCC#N)c3n2)CC1`: the AC50 entry was “inactive”. The same measure, in the same setting: the result for `COc1cc(C(=O)NC(=S)Nc2cccc(-c3cc4ccccc4oc3=O)c2)cc(OC)c1OC` reads 3.55 µM (active); that for `Cc1c(Cl)c([N+](=O)[O-])nn1Cc1ccc(C(=O)N/N=C\c2cccc(Br)c2)o1`, 5.62 µM (active).

As to `CO/N=C\[C@@H](NS(=O)(=O)c1ccc(C)cc1)[C@H](C)/C=C\CC(=O)OC`, the activity, negative = inhibition is -27.4% [at 11.4 µM] (inactive).

As for `COCCNC(=O)c1onc(CSc2ccccc2F)c1C(=O)O`, the AC50 was 15.8 µM (active). As for `Cc1cc(C(=O)N[C@H](c2ccccc2)[C@@]2(C)C[C@@H]2[C@@H](C)C(=O)Nc2ccc3ccccc3c2)n(C)n1`, the AC50 was 7.94 µM (active). `CN(Cc1ccco1)c1ncncc1-c1cccnc1`: the activity, negative = inhibition was 10.8% [at 2.29 µM] (inactive).

For `CCCCOC(=O)c1ccc(O)cc1`, the activity, negative = inhibition is -30% [at 25.6 µM] (inactive). Turning to `N#Cc1ccc(CN2CC3(CCN(C(=O)c4cccc(F)c4)CC3)C2)cc1`, the AC50 entry was “inactive”. For the compound `Cc1cccc(C)c1NC(=O)Nc1ccc(S(N)(=O)=O)cc1`, the activity, negative = inhibition is -4.33% [at 11.4 µM] (inactive). In the case of `COC(=O)NCC(c1cccnc1)N1CCN(c2ccccc2OC)CC1` (stereo not drawn), the AC50 entry was “inactive”. Consider `O=C(O)[C@@H]1CS[C@@]2(CCCN(Cc3ccccc3)C2)N1`, for which the activity, negative = inhibition is 15.9% [at 11.4 µM] (inactive). Consider `COc1ccc(C2/C(=C(/O)c3ccc4c(c3)CC(C)O4)C(=O)C(=O)N2CCN2CCOCC2)cc1` (stereo not drawn), for which the AC50 result was “inactive”. For the compound `O=C(c1ccccc1)c1nc2ccccc2n(CCCn2c(=O)c(C(=O)c3ccccc3)nc3ccccc32)c1=O`, the AC50 was 0.2 µM (active).

Turning to `COC(=O)[C@@]1(Cc2ccc(OC)cc2)[C@@H]2C(=CC(=O)[C@H]2CC(=O)C(=O)N2CCCC2)CN1C(=O)c1ccccc1`, the AC50 is 10 µM (active). As for `COc1ccc(NC(=O)N2CCC3(CC2)CCN(C(=O)c2csnn2)CC3)cc1`, the AC50 result is “inactive”. For the compound `CC1=NN(c2ccc(S(=O)(=O)O)cc2)C(=O)/C1=C\c1ccc(Cl)cc1`, the activity, negative = inhibition is -2.05% [at 11.4 µM] (inactive). For `Cc1cc(NC(=O)COc2ccc(Cl)cc2Cl)n(-c2ccccc2)n1`, the AC50 is 2.51 µM (active). Take `c1ccc([C@@H]2CN3CCSC3=N2)cc1`: the AC50 result is “inactive”. For `COc1ccc(NC(=O)N2CCCC3(CCN(C(=O)c4csnn4)CC3)C2)cc1`, the AC50 entry is “inactive”. On the same count and under the same terms, under `O=C(COc1ccccc1Cl)Nc1cc(Cl)ccc1Oc1ccccc1` stands 2.51 µM (active). Turning to `CN(C)c1cc(-c2cccc(NS(C)(=O)=O)c2)ncn1`, the activity, negative = inhibition is 16.1% [at 2.29 µM] (inactive). For `CCc1nc(N2CCC3(CC2)OCCO3)c2nnn(Cc3ccccc3Cl)c2n1`, the concentration at half-maximal activity (AC50) is 11.2 µM (active).

As to `COc1ccc(-n2c(=O)cnc3cnc(OC)nc32)cc1`, the AC50 result is “inactive”. As for `CCCCCCCCCCCCCCC[C@@H](O)[C@@H](N)CO`, the AC50 result is “inactive”. As for `NCCSS(=O)(=O)CCN`, the activity, negative = inhibition is -9.3% [at 11.4 µM] (inactive). Consider `O=[N+]([O-])c1ccc(C2CCCC/C2=N\OCc2cccc(F)c2)c([N+](=O)[O-])c1` (stereo not drawn), for which the AC50 was 7.94 µM (active).

With `N/C(CC(=O)Nc1cc(C(F)(F)F)ccc1Cl)=N\O`, the activity, negative = inhibition is 11.2% [at 11.4 µM] (inactive). For `Cc1nn(CC(=O)NCc2ccccc2)c(C)c1[N+](=O)[O-]`, the AC50 result is “inactive”. In the case of `Cc1c(C)c(C)c(CC2(C)CSC2)c(CC2(C)CSC2)c1C`, the activity, negative = inhibition is 11.8% [at 11.4 µM] (inactive). The same measure, in the same setting: the result for `CN(C)CCOC(=O)c1ccc(N)cc1` reads -8.18% [at 11.4 µM] (inactive). As for `NCS(=O)(=O)O`, the activity, negative = inhibition was -4.35% [at 11.4 µM] (inactive).

As to `CCn1c(SCc2nc3ccccc3[nH]2)nnc1-c1ccc(OC)cc1`, the AC50 was 12.6 µM (active). As to `N=c1c(C(=O)NC2CCCC2)cc2c(=O)n3ccccc3nc2n1C1CCCC1`, the AC50 entry is “inactive”. For the compound `CCCCN(CC)Cc1ccc(CNC(=O)Nc2ccc(OC)cc2OC)o1`, the AC50 entry was “inactive”.

Take `CCOC(=O)C1CCCN(C(=O)/C=C/c2cccc([N+](=O)[O-])c2)C1` (stereo not drawn): the AC50 entry is “inactive”. Consider `CCCc1cc2c(n1Cc1cc(F)cc(F)c1)C(C)C1CN(C(=O)c3ccccc3)C(C)(C(=O)OC)C21` (stereo not drawn), for which the AC50 is 6.31 µM (active). In the case of `CCCN1C2=NCCCN2c2ccccc21`, the AC50 result is “inactive”.

Turning to `O=C1[C@H]2[C@H]3[C@H](O)[C@H](O)C/C(=N/OCc4ccccc4)[C@H]3CC[C@@H]2C(=O)N1C[C@@H]1CCCO1`, the activity, negative = inhibition was -4.81% [at 11.4 µM] (inactive). Turning to `NNC(=O)CNC(c1ccccc1)c1cc(Br)ccc1NC(=O)c1ccccc1Br` (stereo not drawn), the AC50 is 3.16 µM (active).

As to `Cc1ccc(S(=O)(=O)Nc2nc3ccccc3nc2N2CCc3ccccc3C2)cc1`, the AC50 was 0.251 µM (active).

With `Cc1cnc(CNc2ncncc2-c2ccccc2C#N)cn1`, the activity, negative = inhibition was -5.28% [at 2.29 µM] (inactive). Turning to `COc1ccc(-c2nc3cnc(Nc4ccccc4)nc3n(CCC#N)c2=O)cc1`, the AC50 result was “inactive”. On to `Nc1nc(-c2ccccc2)c(-c2ccccc2)c(-c2nc(N)nc(-c3ccccc3)c2-c2ccccc2)n1`, for which the activity, negative = inhibition was -3.1% [at 11.4 µM] (inactive).

Consider `CO[C@H]1COC(=O)[C@@H](Cc2ccccc2)NC(=O)[C@@H](C)COC(=O)C/C=C\[C@@H]1C`, for which the activity, negative = inhibition was 15.1% [at 11.4 µM] (inactive). With `CCC(=O)c1ccc(OCC(O)CN(CCc2ccccc2)Cc2ccccc2)cc1` (stereo not drawn), the AC50 was 3.16 µM (active).

`COc1cc(/C=C(\C#N)C(=O)c2ccc(O)c(O)c2)cc(I)c1O`: the AC50 was 0.501 µM (active).
